Many of the other results were omitted from the sample, so hits are more common in it than they were.
Pf Dd2 inh = inhibitors of Plasmodium falciparum Dd2 growth | P. falciparum Dd2 growth, SYBR Green, 72 h | Potency, µM (highest dose often 28.9 µM), for inactives: at the top dose activity, negative = inhibition, most hits filed as inhibitors | 120,000 tested, 4.3% active | AID 1347417; active means well fitted inhibition curve with a large enough effect;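 further: plate controls were DMSO vehicle for no effect and reference drug for full effect; nearly all actives have a fitted effect of over 65% in size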
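Infected erythrocytes (Dd2, 0.3% parasitemia, 2.5% hematocrit final) are added to compound in RPMI-1640/Albumax II medium, grown 72 h at 37C in low oxygen, then lysed with saponin/Triton-X containing SYBR Green and read by fluorescence.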
Numbers without * were called inactive; i = inactive; [ ] = dose if it differs, or a comment. Potency means the concentration at half of the fitted maximal effect.

SMILES | Pf Dd2 inh
Cc1ccc(Cl)cc1N1CCN(C(=O)CCS(=O)(=O)c2cc(Br)cc3c2N(C(=O)C2CC2)CC3)CC1 | 10µM*
COc1ccc(NC(=O)c2c(NC(=O)c3ccncc3)sc3c2CCC(C(C)(C)C)C3)cc1 (stereo not given) | 57.9%
O=C(CN1CCCc2nc(-c3ccncc3)ncc2C1=O)NCC1CC1 | -23.7%
O=C(NCc1noc(-c2cccs2)n1)[C@H]1CNC[C@H](C(=O)N2CCCC2)C1 | 10.8%
Cc1ccc(CCNc2ncnc3onc(-c4ccc(F)cc4)c23)cc1 | 106.4%
COc1ccc(Nc2cnc3ccc(-c4ccc(OC)c(OC)c4)nn23)cn1 | i
NC(=O)[C@H](CC1CCCCC1)NC(=O)[C@H]1CN(C(=O)C2CCNCC2)CCN1C(=O)NC1CCCCC1 | -22.3%
Oc1ccc(-c2cc3c(cn2)CN(Cc2ccccc2)CCN3)cc1F | 3.98µM*
COc1ccc(C(=O)Nc2ccc(S(=O)(=O)N(Cc3ccccc3)c3ccccc3)cc2)cc1 | 87.0%
Cc1cc(=O)n(CC(=O)Nc2cccc(F)c2)c(-c2ccccc2)n1 | i
O=C(C1CC1)N1CCc2nc(-c3ccc(Cl)cc3)nc(-c3ccccc3)c2C1 | i
CC(C)OC(=O)c1cccnc1SCC(=O)Nc1ccc(C(F)(F)F)cc1Cl | 3.16µM*
COc1cccc(-c2ccc3c(N)c(C(=O)Nc4ccc(C)c(F)c4)sc3n2)c1 | 4.8%
O=Cc1cccc(-c2ccc(F)cc2F)c1 | -11.0%[44.1 µM]
CN(C)CCC(=O)N1Cc2ccccc2CC2(CCCCN2CC2CCOCC2)C1 (stereo not given) | -29.7%
COc1ccccc1-c1cc([C@H]2CN3CC[C@H]2C[C@@H]3CNC(=O)CCC(=O)O)nc(C)n1 | 2.5%
Cc1nnc(N2CCC(C(=O)NC3CCCCC3)CC2)c2nn(-c3ccccc3)c(C)c12 | 42.2%
O=C(CC1CCOC2(CCN(S(=O)(=O)Cc3ccccc3)CC2)C1)N1CCCC1 (stereo not given) | i
COCCN1CCCN(C(=O)C2CCCCC2)c2ccccc21 | i
COc1ccc(OC)c(S(=O)(=O)N2CCC(Oc3ccccc3-c3nc(C)no3)C2)c1 (stereo not given) | -10.9%
CCc1ccccc1OCC(=O)c1ccc2c(c1)N(CCCC(=O)NCC1CCCO1)C(=O)CO2 (stereo not given) | i
COc1ccccc1CNC(=O)[C@@H]1CNC[C@H]1COc1cccnc1 | 19.9%
CN1C(=O)N(C)C2(CCN(CCOc3ccc(F)cc3)C2)C1=O (stereo not given) | -3.3%
Cc1cccc(C(=O)N2CCC(C(=O)N3CCCCCCNC(=O)CC3)CC2)c1 | -22.9%
CN(CC1CCOCC1)C(=O)c1ccc(C(F)(F)F)cc1 | 2.3%
SMILES | Pf Dd2 inh
CCN1CCCCC12Cc1ccccc1CN(C(=O)Cc1ccc(OC)cc1)C2 (stereo not given) | 11.2µM*
O=C(COc1ccc(F)cc1)NCCc1noc(-c2ccncc2)n1 | -17.0%
CCC1(N2CCN(S(=O)(=O)c3cccc4cccnc34)CC2)CCN(C(=O)NC)C1 (stereo not given) | -1.8%
Cc1ccc(NC(=O)c2sc3nc(-c4cc5ccccc5oc4=O)[nH]c(=O)c3c2C)c(C)c1 | 25.1%
Cc1ccc(C(=O)NC[C@H]2C[C@@H]3CCN2C[C@@H]3c2cc(-c3cccs3)nc(C)n2)cc1 | 7.08µM*
CCCC(=O)N1Cc2ccccc2CC2(CCCCN2Cc2ccncc2)C1 (stereo not given) | 8.91µM*
CC(C)c1nc2c(c(-c3ccc(O)cc3)n1)CN(C(=O)c1cccc(Cl)c1)CC2 | 4.47µM*
COc1ccccc1C(=O)N1CCC(C(=O)O)(c2ccccc2)CC1 | 4.3%
Cc1cc(C(F)(F)F)nn1CC(=O)NCC12CCC=C1N(C)C(=O)CC2 (stereo not given) | -3.0%
OC[C@H]1CCN(c2ccnc3c(C(F)(F)F)cccc23)C[C@H]1O | -21.9%
COC[C@@H]1CN(Cc2cnn(C)c2)C[C@H]1c1ccncc1 | 11.1%
COC(=O)CC(=O)CSc1nc2cc(C(=O)NCC(C)C)ccc2c(=O)n1CCc1ccccc1 | 11.2µM*
O=Cc1cccc(-c2ccccc2F)c1 | 1.7%[76.6 µM]
Cc1ccc(CCNC(=O)C2CCCN(c3nnc(C)c4c(C)n(-c5ccccc5)nc34)C2)cc1 (stereo not given) | 52.7%[5.79 µM]
OC1(c2csc(CN3CCN(c4ccccn4)CC3)n2)CCN(Cc2ccccc2)CC1 | 8.91µM*
CN(C)c1ccc(CN2CCC3(CC2)C(C(=O)O)CC(=O)N3C)cn1 (stereo not given) | -12.0%
CCC(=O)N1Cc2ccccc2CC2(CCN(CC3CCNC3)C2)C1 (stereo not given) | 9.4%
O=C(NCCc1nc2ccccc2n1Cc1ccc(Cl)cc1)c1ccccc1 | 8.7%
CC(C)c1nc2c(c(-c3ccc(O)cc3)n1)CCN(C(=O)c1cccc(Cl)c1)CC2 | 7.94µM*
O=C(c1cscn1)N1CCCC2(COc3ccccc3[S+](=O)([O-])N2)C1 (stereo not given) | i
CC(C)NC(=O)c1nc(-c2ccc(Cl)cc2)c2ccccn12 | 2.3%
CCOCC1(C)COc2ccc(C(=O)Nc3cccc(N(C)C)c3)cc2N1 (stereo not given) | 3.16µM*
CCN(CC)c1cc(CCC(=O)N(C)CCc2ccncc2)ccn1 | -14.5%
CCC(C)NC(=O)c1sc2nc(C)c(C(=O)Nc3ccc(C)cc3C)c(-c3ccc(Cl)cc3)c2c1N (stereo not given) | -5.4%
O=S(=O)(c1ccccc1C(F)(F)F)N1CC(c2nc(-c3ccncc3)no2)C1 | i
SMILES | Pf Dd2 inh
O=C(Cn1nc2c(cc1=O)CCCC2)Nc1nc2ccccc2s1 | -15.1%
COc1ccc(C)cc1NS(=O)(=O)c1cc2c3c(c1)CC(=O)N3CCC2 | 18.7%
O=C(O)CO[C@@H]1COCC[C@H]1NC(=O)C1(CO)CC1 | 4.1%
N#Cc1cccc(NC(=O)CN2C(=O)NC(c3ccc(Cl)cc3)C3=C2COC3=O)c1 (stereo not given) | -23.7%
COc1cccc(C(=O)N2CCC(C(NC(=O)c3cccc(C)c3)C(=O)N3CCCC3)CC2)c1 (stereo not given) | i
CCn1ccc(C(=O)N2CCCCCCNC(=O)[C@@H]3CCCC[C@@H]32)n1 | -11.7%
CN1CC2(CCN(C(=O)c3cc(-n4cccn4)ccc3Cl)CC2)OC1=O | 13.5%
Cn1cccc1CN1CCCC2(CNc3ccccc3[S+](=O)([O-])N2)C1 (stereo not given) | -5.0%
OCC1CN(c2ncccn2)CC12CCN(C1CCSCC1)CC2 (stereo not given) | 5.7%
Cc1cnc(C2CCNC2)n1Cc1ccc(F)cc1 (stereo not given) | 13.8%
O=C(NC1CCCCC1)[C@@H]1C[C@@H](O)CN1C1CCN(C(=O)c2ccoc2)CC1 | -13.6%
COc1ccc(CN2C(=O)COC[C@H]2C(=O)NCCc2c[nH]c3ccccc23)c(OC)c1 | i
Cc1cc2cc(-c3c(C)noc3C)nc(-c3cccc([S+](C)(=O)[O-])c3)c2o1 | -21.4%[44.1 µM]
COc1ccc2[nH]cc(CCNC(=O)Nc3ccccc3)c2c1 | 20.2%
CCCC(=O)N1Cc2ccccc2CC2(CCN(Cc3ccc(O)cc3)C2)C1 (stereo not given) | 12.6µM*
COc1ccc(CCNC(=O)c2ccc3c(c2)N(Cc2cc(C)ccc2C)C(=O)c2ccccc2S3=O)cc1OC (stereo not given) | 4.47µM*
CC(C)c1nc(-c2ccc(OC3CCN(C(=O)C4(c5ccccc5)CC4)C3)cc2)no1 (stereo not given) | -14.0%[5.79 µM]
Cc1nc(N2CCC(C(=O)O)(n3cccn3)CC2)cc(-n2cccn2)n1 | -11.6%
COCCN1CC(C(=O)N(C)Cc2cnn(-c3ccccc3C)c2)CCC1=O (stereo not given) | -0.6%

Source: PubChem
